# PubChem BioAssay
# Inconclusive results are not listed. Calls of active or inactive are those of the source.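 How the source made its calls, unless noted: active means inhibition above 54%, about 3 SD of non-fluorescent compounds; inactive means the rest.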
# Columns and labels:
# [1] = yeast TOR pathway RPL19A-GFP modulators, primary screen, cell-based, S. cerevisiae, multiplex flow cytometry (AID 1862; in the data active means percent of DMSO control GFP below about 86%;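 further: lower values mimic rapamycin by blocking the RPL19A rise seen in DMSO cells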); conditions: S. cerevisiae RPL19A-GFP strain, flow cytometry fluorescence, 3 h; at 10 µM; stronger effect = lower value
# [2] = modulators of MEP2-GFP levels in yeast, primary screen, S. cerevisiae, multiplex flow cytometry (AID 1867;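 active means GFP response, as percent of the DMSO control, above the screen-wide mean plus 3 SD, about 139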;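 further: median GFP channel fluorescence of barcode-gated MEP2-GFP cells measured by flow cytometry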); conditions: S. cerevisiae MEP2-GFP strain, 3 h, at 10 µM, stronger effect = higher value, 100% means same as DMSO wells
# [3] = modulators of CIT2-GFP expression in yeast, primary screen, S. cerevisiae, GFP fusion, multiplex flow cytometry (AID 1870;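 active means percent response above a set limit, the screen-wide mean plus 3 SD, cut at about 130% in these data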;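 further: barcoded CIT2-GFP strain pooled with four other GFP strains with rapamycin as positive control; median GFP fluorescence per well over plate mean of DMSO wells so 100% = DMSO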); conditions: 3 h, at 10 µM, stronger effect = higher value
# [4] = modulators of LAP4-GFP expression in yeast, primary screen, S. cerevisiae, multiplex flow cytometry (AID 1873;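 active means GFP signal, as percent of the solvent control, above the screen mean plus 3 SD, about 149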); conditions: 3 h, at 10 µM, stronger effect = higher value
# [5] = modulators of AGP1-GFP expression in yeast TOR pathway, primary screen, cell-based, multiplex flow cytometry, S. cerevisiae (AID 1887;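 active means GFP signal above the screen-wide mean plus 3 SD, that is over about 124.5% of the solvent control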;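 further: AGP1-GFP fusion strain of S. cerevisiae within a five-strain barcoded multiplex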); conditions: 3 h, at 10 µM, stronger effect = higher value
# [6] = inhibitors of CD8+ T cell-vesicle binding, pilot screen, LFA-1/ICAM-1 modulator project, MLPCN validation set, flow cytometry (AID 2523;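 active means response below a set limit, under 55% cells CD8-positive and vesicle-bound, and CD8 cells' 90th-percentile brightness under 279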;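 on vesicle binding response: mean PE anti-B7-1 fluorescence of CD8+ cells relative to row control; 100% = QL9-loaded vesicles with DMSO vehicle in the same plate row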); conditions: 2C mouse CD8+ T cells, at 7 µM, stronger effect = lower value; double positive events: measured here: CD8+/vesicle+ event percentage
# [7] = target: Integrin beta-1 (Homo sapiens) + Integrin alpha-4 (Homo sapiens) (UniProt P13612+P05556); experiment: inhibition of HUTS-21 binding to VLA-4, pilot screen, VLA-4 allosteric modulator project, U937 cells, HUTS-21 mAb, flow cytometry, validation set (AID 2674;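 active means inhibition above 50%, about 3 SD of the validation set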;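 further: antibody binding induced by the VLA-4 ligand LDV present at three times its Kd; 0% = LDV ligand with antibody and no compound and 100% = antibody without LDV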); conditions: HUTS-21 LIBS mAb binding, at 6.7 µM, stronger effect = higher value, binding induced by LDV ligand
# Integrin beta-1 (Homo sapiens) + Integrin alpha-4 (Homo sapiens), sequence (P05556 whole entry, looked up): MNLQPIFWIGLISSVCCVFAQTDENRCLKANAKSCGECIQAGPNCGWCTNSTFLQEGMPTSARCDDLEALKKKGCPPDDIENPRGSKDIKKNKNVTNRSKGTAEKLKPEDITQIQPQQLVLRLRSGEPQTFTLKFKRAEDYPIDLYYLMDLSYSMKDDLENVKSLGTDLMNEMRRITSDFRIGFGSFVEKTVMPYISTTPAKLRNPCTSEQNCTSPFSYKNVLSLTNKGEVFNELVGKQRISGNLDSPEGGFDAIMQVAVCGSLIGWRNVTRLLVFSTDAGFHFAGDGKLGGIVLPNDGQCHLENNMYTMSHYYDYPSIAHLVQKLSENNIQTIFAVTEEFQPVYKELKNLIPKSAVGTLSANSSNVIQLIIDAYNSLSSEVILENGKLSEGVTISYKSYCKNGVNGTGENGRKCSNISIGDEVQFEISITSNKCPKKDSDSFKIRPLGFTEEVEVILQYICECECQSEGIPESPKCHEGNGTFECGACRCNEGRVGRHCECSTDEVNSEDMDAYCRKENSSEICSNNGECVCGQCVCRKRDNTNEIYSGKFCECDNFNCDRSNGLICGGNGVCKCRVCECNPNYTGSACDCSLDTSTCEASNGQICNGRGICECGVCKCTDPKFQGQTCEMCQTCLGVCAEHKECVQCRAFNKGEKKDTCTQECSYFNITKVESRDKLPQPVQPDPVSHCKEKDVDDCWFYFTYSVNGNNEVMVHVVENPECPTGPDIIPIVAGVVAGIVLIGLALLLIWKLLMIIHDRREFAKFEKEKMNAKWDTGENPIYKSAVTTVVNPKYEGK
# Integrin beta-1 (Homo sapiens) + Integrin alpha-4 (Homo sapiens), sequence (P13612 whole entry, looked up): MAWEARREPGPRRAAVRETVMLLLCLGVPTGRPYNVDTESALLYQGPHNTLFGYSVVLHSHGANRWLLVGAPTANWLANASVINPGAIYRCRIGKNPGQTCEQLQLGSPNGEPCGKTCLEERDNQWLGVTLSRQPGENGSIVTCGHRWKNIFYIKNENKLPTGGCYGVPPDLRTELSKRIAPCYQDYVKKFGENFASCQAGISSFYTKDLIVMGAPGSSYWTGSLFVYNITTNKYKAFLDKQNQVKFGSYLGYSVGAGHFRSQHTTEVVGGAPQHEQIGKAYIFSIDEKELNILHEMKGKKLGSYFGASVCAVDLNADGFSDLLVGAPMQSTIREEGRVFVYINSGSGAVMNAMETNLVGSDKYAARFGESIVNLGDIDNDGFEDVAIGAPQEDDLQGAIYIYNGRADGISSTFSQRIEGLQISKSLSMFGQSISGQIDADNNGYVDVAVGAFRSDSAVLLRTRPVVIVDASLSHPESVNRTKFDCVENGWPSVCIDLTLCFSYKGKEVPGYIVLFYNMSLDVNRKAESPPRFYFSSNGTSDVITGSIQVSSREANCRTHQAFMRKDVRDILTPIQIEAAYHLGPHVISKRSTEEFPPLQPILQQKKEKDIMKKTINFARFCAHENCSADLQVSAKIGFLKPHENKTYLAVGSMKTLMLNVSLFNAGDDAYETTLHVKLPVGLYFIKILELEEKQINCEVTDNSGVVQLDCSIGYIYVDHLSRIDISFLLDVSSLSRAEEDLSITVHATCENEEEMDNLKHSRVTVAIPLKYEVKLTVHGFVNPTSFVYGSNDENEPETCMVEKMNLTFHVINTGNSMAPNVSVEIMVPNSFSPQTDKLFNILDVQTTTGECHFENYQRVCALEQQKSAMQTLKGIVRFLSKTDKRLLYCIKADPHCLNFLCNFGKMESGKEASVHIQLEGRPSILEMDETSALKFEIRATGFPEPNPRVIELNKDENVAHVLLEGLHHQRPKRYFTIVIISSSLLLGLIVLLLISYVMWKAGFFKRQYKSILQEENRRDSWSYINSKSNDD
# [8] = superoxide lowering in aged yeast cells, pilot screen, validation compound set (AID 2706;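 active means superoxide response below 65% of plate, a cut near 3 SD across the whole screen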;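 further: yeast exposed to compound for one week at 30 degrees C before staining; 100% = mean of all compound wells on the same plate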); conditions: S. cerevisiae aging, superoxide DHE fluorescence; at 10 µM; stronger effect = lower value
# [9] = target: Beta-adrenergic receptor kinase 1 (Homo sapiens) (UniProt P25098); experiment: GRK2 binders displacing RNA aptamer, biochemical, validation, human GRK2, bead flow cytometry (AID 488806;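 active means aptamer binding inhibition above 30%, about 3 SD of noise from non-fluorescent compounds; inactive means inhibition at or below 30%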); conditions: bead-bound GRK2, FAM-aptamer displacement, at 10 µM, stronger effect = higher value
# Beta-adrenergic receptor kinase 1 (Homo sapiens), sequence (P25098 whole entry, looked up): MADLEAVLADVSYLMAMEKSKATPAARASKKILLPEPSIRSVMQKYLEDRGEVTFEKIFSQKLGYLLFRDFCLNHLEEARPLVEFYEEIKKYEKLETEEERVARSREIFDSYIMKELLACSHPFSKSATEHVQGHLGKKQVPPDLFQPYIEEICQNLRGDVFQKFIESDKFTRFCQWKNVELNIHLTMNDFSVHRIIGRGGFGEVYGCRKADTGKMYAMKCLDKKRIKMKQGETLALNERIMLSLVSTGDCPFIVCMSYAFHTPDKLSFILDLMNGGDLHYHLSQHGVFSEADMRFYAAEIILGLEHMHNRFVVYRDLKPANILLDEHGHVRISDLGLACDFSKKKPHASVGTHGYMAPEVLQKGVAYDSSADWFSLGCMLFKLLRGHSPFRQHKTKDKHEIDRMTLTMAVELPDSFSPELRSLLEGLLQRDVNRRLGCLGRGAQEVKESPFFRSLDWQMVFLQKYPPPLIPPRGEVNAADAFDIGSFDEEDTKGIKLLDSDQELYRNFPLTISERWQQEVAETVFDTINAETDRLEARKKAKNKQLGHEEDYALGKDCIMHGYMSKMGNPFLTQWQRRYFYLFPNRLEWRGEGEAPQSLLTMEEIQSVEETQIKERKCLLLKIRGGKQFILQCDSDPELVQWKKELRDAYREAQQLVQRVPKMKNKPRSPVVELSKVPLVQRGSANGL
# [10] = target: Beta-2 adrenergic receptor (Homo sapiens) (UniProt P07550); experiment: beta2AR agonists driving receptor internalization, pilot screen, cell-based, FAP fluorogen, flow cytometry, validation set (AID 504459;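 active means percent response above 42, roughly 3 SD of non-fluorescent test compounds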;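 further: agonist-driven loss of surface beta2AR via internalization measured by FAP dye flow cytometry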); conditions: Am2.2-beta2AR cells, FAP surface receptor flow cytometry; at 10 µM; stronger effect = higher value
# Beta-2 adrenergic receptor (Homo sapiens), sequence (P07550 whole entry, looked up, the tested form may be a part): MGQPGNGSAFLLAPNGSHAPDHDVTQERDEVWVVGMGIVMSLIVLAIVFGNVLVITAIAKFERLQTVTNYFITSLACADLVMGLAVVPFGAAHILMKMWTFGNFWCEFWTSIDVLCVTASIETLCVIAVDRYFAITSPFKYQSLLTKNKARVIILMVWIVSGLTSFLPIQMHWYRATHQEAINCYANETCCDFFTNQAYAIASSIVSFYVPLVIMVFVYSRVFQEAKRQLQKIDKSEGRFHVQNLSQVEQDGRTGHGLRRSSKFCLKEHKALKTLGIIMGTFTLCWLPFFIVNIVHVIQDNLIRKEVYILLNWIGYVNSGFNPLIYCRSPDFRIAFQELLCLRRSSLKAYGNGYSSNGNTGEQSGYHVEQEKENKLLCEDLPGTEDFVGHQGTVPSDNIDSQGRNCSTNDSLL
# [11] = target: AP-2 complex subunit beta (Homo sapiens) (UniProt P63010); experiment: inhibitors of arrestin peptide binding to AP2, pilot screen, biochemical, validation set, GST-AP2 beads, flow cytometry (AID 504541); conditions: FITC arrestin peptide, at 10 µM, stronger effect = higher value, AP2 beta2 appendage fragment, R879A mutant;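 further: AP2 carries R879A mutation and is captured from E. coli lysate; bead-bound FITC arrestin peptide fluorescence measuring arrestin peptide binding to AP2; 0% = DMSO wells and 100% = excess unlabeled arrestin peptide control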
# AP-2 complex subunit beta (Homo sapiens), sequence (P63010 whole entry, looked up, the tested form may be a part, one chain of several): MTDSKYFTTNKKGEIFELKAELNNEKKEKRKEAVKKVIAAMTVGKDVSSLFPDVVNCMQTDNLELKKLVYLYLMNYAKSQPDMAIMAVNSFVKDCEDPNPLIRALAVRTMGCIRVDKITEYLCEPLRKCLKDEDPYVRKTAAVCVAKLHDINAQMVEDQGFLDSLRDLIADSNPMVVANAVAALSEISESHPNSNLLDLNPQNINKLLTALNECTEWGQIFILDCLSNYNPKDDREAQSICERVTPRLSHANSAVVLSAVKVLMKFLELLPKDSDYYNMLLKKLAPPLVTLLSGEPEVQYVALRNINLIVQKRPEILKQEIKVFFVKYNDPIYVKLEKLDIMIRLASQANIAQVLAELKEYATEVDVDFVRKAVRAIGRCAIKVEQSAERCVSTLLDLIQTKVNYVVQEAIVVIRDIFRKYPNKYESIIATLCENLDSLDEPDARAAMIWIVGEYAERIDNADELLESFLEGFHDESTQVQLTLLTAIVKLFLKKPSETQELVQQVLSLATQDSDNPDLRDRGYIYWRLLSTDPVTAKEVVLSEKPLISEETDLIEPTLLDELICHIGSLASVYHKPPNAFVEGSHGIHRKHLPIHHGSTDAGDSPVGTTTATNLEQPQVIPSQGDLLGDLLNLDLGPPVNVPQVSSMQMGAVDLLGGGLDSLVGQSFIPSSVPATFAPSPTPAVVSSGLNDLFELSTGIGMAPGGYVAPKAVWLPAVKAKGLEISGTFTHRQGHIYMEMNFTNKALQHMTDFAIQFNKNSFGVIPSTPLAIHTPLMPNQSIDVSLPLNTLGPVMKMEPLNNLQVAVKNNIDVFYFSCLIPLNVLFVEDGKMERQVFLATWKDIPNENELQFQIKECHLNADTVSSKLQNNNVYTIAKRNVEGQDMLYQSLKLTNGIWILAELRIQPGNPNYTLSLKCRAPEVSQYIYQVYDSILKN
# [12] = yeast V-ATPase proton transport modulators, S. cerevisiae, pHLuorin, HTS validation (AID 504600; in the data active means response above about 15%;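 further: plate controls were DMSO for no effect and reference compound for full effect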); conditions: S. cerevisiae pHLuorin cytosolic pH, at 10 µM, stronger effect = higher value
# [13] = tested on: anti-desmoglein-3 scFv antibody binding to human DSG3; experiment: inhibitors of anti-DSG3 scFv binding to DSG3, pilot screen, biochemical, validation compound set, bead-based, flow cytometry (AID 588368;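 active means binding below the plate cutoff, the plate median minus 3 SD, with a reading above zero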;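 further: signal is the median channel fluorescence of bead-bound GFP antibody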); conditions: Protein G beads, DSG3-Fc, scFv-GFP binding, at 10 µM, stronger effect = lower value
# [14] = inhibitors of fungal efflux pumps CDR1, CDR2, MDR1, pilot screen, validation compound set, multiplex, phenotypic (AID 588506;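 active means efflux inhibition above 0.42, the validation set average plus 4 SD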;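 further: Nile Red retained in cells so higher fluorescence means more efflux inhibition; 0 = negative control wells and 1 = enniatin B 25 µM full block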); conditions: S. cerevisiae pump-expressing triplex, Nile Red efflux flow cytometry; at 10 µM; stronger effect = higher value; the pumps come from Candida albicans
# [15] = target: ATP-binding cassette sub-family B member 6 (Homo sapiens) (UniProt Q9NP58); experiment: ABCB6 transporter inhibitors, pilot screen, K562-ABCB6 cells, flow cytometry, validation set (AID 588550;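 active means inhibition above the screen-wide mean plus 3 SD, about 51%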;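 further: 0% = DMSO wells and 100% = benzethonium chloride 70 µM positive control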); conditions: K562-ABCB6 porphyrin accumulation, 1 h, at 10 µM, stronger effect = higher value
# ATP-binding cassette sub-family B member 6 (Homo sapiens), sequence (Q9NP58 whole entry, looked up): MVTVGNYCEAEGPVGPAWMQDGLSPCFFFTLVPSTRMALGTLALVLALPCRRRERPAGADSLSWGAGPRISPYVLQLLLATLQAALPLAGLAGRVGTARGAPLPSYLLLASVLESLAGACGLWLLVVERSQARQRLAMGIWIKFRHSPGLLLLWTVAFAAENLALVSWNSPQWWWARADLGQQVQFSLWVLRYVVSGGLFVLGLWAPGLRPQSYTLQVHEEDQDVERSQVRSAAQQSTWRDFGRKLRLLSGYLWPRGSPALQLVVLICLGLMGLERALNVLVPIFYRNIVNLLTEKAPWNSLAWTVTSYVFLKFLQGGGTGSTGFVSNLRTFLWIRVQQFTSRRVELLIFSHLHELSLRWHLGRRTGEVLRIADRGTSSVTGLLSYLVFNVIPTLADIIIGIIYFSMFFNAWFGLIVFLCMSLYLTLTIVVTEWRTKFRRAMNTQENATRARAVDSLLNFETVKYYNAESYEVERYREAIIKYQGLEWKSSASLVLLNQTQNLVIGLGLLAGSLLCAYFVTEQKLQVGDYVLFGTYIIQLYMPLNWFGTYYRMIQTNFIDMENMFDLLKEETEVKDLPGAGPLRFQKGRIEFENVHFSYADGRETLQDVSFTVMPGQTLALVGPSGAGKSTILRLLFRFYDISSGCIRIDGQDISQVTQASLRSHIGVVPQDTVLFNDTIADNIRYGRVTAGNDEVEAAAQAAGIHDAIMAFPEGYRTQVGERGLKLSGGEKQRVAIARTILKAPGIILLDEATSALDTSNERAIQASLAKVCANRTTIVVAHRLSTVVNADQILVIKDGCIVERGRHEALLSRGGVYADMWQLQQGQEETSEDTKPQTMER
# [16] = promoters of myeloid differentiation in arrested cells, primary screen, cell-based, GFP/MAC1 double positive, flow cytometry, validation set (AID 588685;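 active means differentiation response of at least 50%, scaled between solvent and reference control, from cells with both markers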;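 further: compound exposure lasts four days before antibody staining and flow analysis; 0% = DMSO wells and 100% = 5 µM fulvestrant positive control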); conditions: ER-HoxA9 marrow cells, stronger effect = higher value, normalized: vehicle 0, fulvestrant 100
SMILES,percent of DMSO control GFP [1],GFP response vs DMSO [2],percent response of DMSO control [3],GFP response vs DMSO [4],"GFP response, % of DMSO [5]",double positive events [6] [%],vesicle binding response [6],inhibition [7],superoxide response (% of plate) [8],aptamer binding inhibition [9],response [10],inhibition [11],response [12],binding (% of control) [13],efflux inhibition (fraction of control) [14],inhibition [15],differentiation response [16]
Cc1ccc(/C(=C\CN2CCCC2)c2ccccn2)cc1,107% (inactive),104% (inactive),108% (inactive),88.2% (inactive),100% (inactive),57.7,146% (inactive),12.3% (inactive),106% (inactive),1% (inactive),7.2% (inactive),-9.23% (inactive),0.97% (inactive),108% (inactive),0.01 (inactive),-16% (inactive),-19.2% (inactive)
O=C(c1ccco1)N(CCC(c1ccccc1)c1ccco1)Cc1ccco1 (stereo not drawn),103% (inactive),95.2% (inactive),106% (inactive),99.9% (inactive),104% (inactive),80,8050% (inactive),-1.79% (inactive),104% (inactive),5% (inactive),6.76% (inactive),3.27% (inactive),-0.61% (inactive),99.7% (inactive),0.15 (inactive),-3% (inactive),-13.6% (inactive)
CSCCC1NC2(C(=O)Nc3ccc(Cl)cc32)[C@@H]2C(=O)N(C3CCCC3)C(=O)[C@H]12 (stereo partly drawn),101% (inactive),109% (inactive),103% (inactive),102% (inactive),98.9% (inactive),59.4,121% (inactive),-37.3% (inactive),94.5% (inactive),6% (inactive),-27.1% (inactive),-6.32% (inactive),1.16% (inactive),109% (inactive),-0.29 (inactive),-10% (inactive),1.28% (inactive)
CCOC(=O)c1c(C)oc2c1C(=O)c1ccccc1C2=O,111% (inactive),102% (inactive),107% (inactive),104% (inactive),99.9% (inactive),59.4,316% (inactive),-16.1% (inactive),126% (inactive),5% (inactive),3.7% (inactive),0.55% (inactive),0.26% (inactive),96.7% (inactive),-0.22 (inactive),-26% (inactive),-0.36% (inactive)
NS(=O)(=O)c1cc2c(cc1Cl)NC(C(Cl)Cl)NS2(=O)=O (stereo not drawn),100% (inactive),101% (inactive),102% (inactive),108% (inactive),112% (inactive),63,132% (inactive),2.29% (inactive),92.7% (inactive),4% (inactive),23.7% (inactive),-6.64% (inactive),2.72% (inactive),104% (inactive),0.21 (inactive),4% (inactive),-9.91% (inactive)
CCn1cc(CN2N=C(C)CC2c2ccccc2)c(C)n1 (stereo not drawn),95.6% (inactive),120% (inactive),92.9% (inactive),116% (inactive),97.2% (inactive),60.6,87.5% (inactive),-7.25% (inactive),106% (inactive),3% (inactive),7.08% (inactive),-1.16% (inactive),1.03% (inactive),103% (inactive),-0.28 (inactive),3% (inactive),-29.6% (inactive)
O=C(CCCN1C(=O)/C(=C\c2cccc(Br)c2)SC1=S)Nc1cccnc1,94.2% (inactive),104% (inactive),95.8% (inactive),120% (inactive),95.8% (inactive),57.4,211% (inactive),2.3% (inactive),98.5% (inactive),2% (inactive),10.2% (inactive),-4.08% (inactive),-5.34% (inactive),101% (inactive),0.01 (inactive),5% (inactive),-12% (inactive)
CCNC(=O)C12CCC(C)(C(=O)O1)C2(C)C (stereo not drawn),105% (inactive),102% (inactive),102% (inactive),95.8% (inactive),101% (inactive),60.6,120% (inactive),8.28% (inactive),105% (inactive),2% (inactive),6.09% (inactive),6.39% (inactive),2.81% (inactive),95.7% (inactive),-0.54 (inactive),7% (inactive),1.17% (inactive)
CC1(C)Cc2nc3sc4c(=O)n(CC(N)=O)cnc4c3cc2CO1,90.9% (inactive),134% (inactive),115% (inactive),73.2% (inactive),82.2% (inactive),67.5,159% (inactive),3.55% (inactive),102% (inactive),10% (inactive),-4.57% (inactive),12.8% (inactive),-2.49% (inactive),97% (inactive),0.41 (inactive),14% (inactive),-9.01% (inactive)
CC(C)C(=O)Nc1ccc2c3c(cccc13)CC2,95% (inactive),98.5% (inactive),92% (inactive),124% (inactive),102% (inactive),62.6,191% (inactive),10.5% (inactive),99.4% (inactive),5% (inactive),21.1% (inactive),18.6% (inactive),-2.45% (inactive),94.9% (inactive),-0.24 (inactive),8% (inactive),5.6% (inactive)
C[C@]12CC[C@@H]3c4ccc(O)cc4CC[C@H]3[C@@H]1CC[C@@H]2OC(=O)CCC(=O)O,102% (inactive),103% (inactive),91.3% (inactive),127% (inactive),98.6% (inactive),62.4,223% (inactive),-15.8% (inactive),86% (inactive),-7% (inactive),3.34% (inactive),50.5% (inactive),-4.55% (inactive),105% (inactive),0.46 (active),-12% (inactive),42.2% (inactive)
N#C/C(=C/c1ccccc1)C(=O)NCc1ccccc1,97.4% (inactive),108% (inactive),101% (inactive),106% (inactive),102% (inactive),58,197% (inactive),7.76% (inactive),95.8% (inactive),0% (inactive),-0.74% (inactive),8.66% (inactive),-0.63% (inactive),101% (inactive),-0.06 (inactive),3% (inactive),-18.4% (inactive)
CC(=O)c1cc2c(cc1NC(=O)c1ccco1)OCCO2,103% (inactive),107% (inactive),109% (inactive),120% (inactive),110% (inactive),58.2,178% (inactive),10.8% (inactive),91.9% (inactive),1% (inactive),-30.9% (inactive),-8.68% (inactive),-7.07% (inactive),99.5% (inactive),-0.04 (inactive),2% (inactive),-11.9% (inactive)
COc1ccc(C(=O)N2c3cc4c(cc3C(C)=CC2(C)C)OCO4)cc1,97.8% (inactive),103% (inactive),98.9% (inactive),116% (inactive),93.4% (inactive),56.6,40.1% (inactive),-2.53% (inactive),98.5% (inactive),5% (inactive),4.24% (inactive),-10.4% (inactive),-0.49% (inactive),96.1% (inactive),-0.04 (inactive),10% (inactive),-1.71% (inactive)
O=C(O)CCCCCN1C(=O)C(=O)/C(=C(/O)c2ccccc2)C1c1ccccc1 (stereo not drawn),99.5% (inactive),97.4% (inactive),98.6% (inactive),119% (inactive),102% (inactive),63.1,212% (inactive),-5.89% (inactive),103% (inactive),7% (inactive),-2.6% (inactive),-10.9% (inactive),-1.69% (inactive),98% (inactive),-0.06 (inactive),7% (inactive),7.2% (inactive)
O=C(c1ccc(Cl)cc1)C1CCCN(Cc2ccc(Oc3ncccn3)cc2)C1 (stereo not drawn),108% (inactive),104% (inactive),106% (inactive),87.2% (inactive),96.5% (inactive),65.7,227% (inactive),24.4% (inactive),93.5% (inactive),2% (inactive),-3.98% (inactive),-1.25% (inactive),2.78% (inactive),106% (inactive),-0.12 (inactive),21% (inactive),-6.03% (inactive)
CC(C)C12CN3CC(C(C)C)(CN(C1)C3c1ccccc1)C2O (stereo not drawn),98.9% (inactive),101% (inactive),101% (inactive),101% (inactive),109% (inactive),63.9,110% (inactive),14.2% (inactive),99.3% (inactive),6% (inactive),-12.3% (inactive),8.13% (inactive),-11% (inactive),104% (inactive),-0.09 (inactive),6% (inactive),-0.06% (inactive)
COC(=O)c1ccc2c(c1)C(=O)/C(=C/c1ccc(O)cc1)O2,95.4% (inactive),109% (inactive),92% (inactive),111% (inactive),95.5% (inactive),59,90.4% (inactive),-8.62% (inactive),102% (inactive),2% (inactive),-5.34% (inactive),6.94% (inactive),-1.86% (inactive),100% (inactive),0.19 (inactive),2% (inactive),-26.4% (inactive)
CC(/C=C1\SC(=O)N(CCCC(=O)O)C1=O)=C\c1ccccc1,105% (inactive),103% (inactive),99% (inactive),124% (inactive),99.3% (inactive),59.5,161% (inactive),12.5% (inactive),112% (inactive),2% (inactive),-6.06% (inactive),37.2% (inactive),-1.36% (inactive),101% (inactive),0 (inactive),0% (inactive),12.8% (inactive)
